# Source: PubChem BioAssay (EPA / NIEHS)
# Values joined by “and” are separate entries in the source; they are usually repeats but may differ in a detail not shown here. Equal entries are not always repeated. Results filed as inconclusive are left out. A structure can be active in one record and inactive in another. Active and inactive are the calls of the source. How the source made its calls, unless noted: active means hit-call score of the fitted dose curve at least 0.9, where 1 is the maximum; inconclusive means response in the unintended direction; inactive means score below 0.9.
# Assays:
# [1] = target: Peroxisome proliferator-activated receptor gamma (Homo sapiens) (UniProt P37231); test: ATG_hPPARg_XSP2: Attagene TRANS-FACTORIAL Multi-Species (XSP2) HepG2 Assay for human Peroxisome Proliferator-activated Receptor gamma (PPARg) (AID 2283829);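 further: actives raise reporter mRNA above DMSO so AC50 reflects PPARg activation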
# Sequence of Peroxisome proliferator-activated receptor gamma (Homo sapiens) (P37231 whole entry, looked up, the tested form may be a part): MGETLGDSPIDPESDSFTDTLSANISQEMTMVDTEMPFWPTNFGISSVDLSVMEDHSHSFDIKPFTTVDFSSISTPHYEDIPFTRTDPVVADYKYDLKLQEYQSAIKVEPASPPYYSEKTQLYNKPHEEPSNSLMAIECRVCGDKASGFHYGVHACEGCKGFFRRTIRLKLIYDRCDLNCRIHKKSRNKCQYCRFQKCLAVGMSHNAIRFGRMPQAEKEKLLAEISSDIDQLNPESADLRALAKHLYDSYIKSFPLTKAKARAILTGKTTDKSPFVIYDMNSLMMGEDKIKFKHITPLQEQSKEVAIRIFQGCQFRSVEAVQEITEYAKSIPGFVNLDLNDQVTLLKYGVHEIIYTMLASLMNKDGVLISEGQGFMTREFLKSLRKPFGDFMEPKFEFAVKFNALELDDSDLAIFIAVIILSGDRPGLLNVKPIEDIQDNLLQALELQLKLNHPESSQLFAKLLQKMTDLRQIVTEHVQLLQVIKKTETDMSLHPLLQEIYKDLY
# Procedure, shortened: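 Multiplexed transactivation in transfected HepG2 liver cells. Gal4-chimeric receptor activity reported as induced reporter transcript after 24 h.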
# [2] = tested on: turtle Thyroid Hormone Receptor, alpha (TRa), gene 101949057; test: ATG_trTRa_XSP2: Attagene TRANS-FACTORIAL Multi-Species (XSP1) HepG2 Assay for turtle Thyroid Hormone Receptor, alpha (TRa) (AID 2283834);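 further: hits raise reporter mRNA over the DMSO baseline so AC50 marks activators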
# Procedure, shortened: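 Gain-of-signal reporter transcription measured in transiently transfected HepG2 at 24 h post-dose. Fluorescent RT-PCR products were resolved by capillary electrophoresis and compared with DMSO vehicle.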
# [3] = ATG_M_61_XSP2: Attagene TRANS-FACTORIAL Multi-Species (XSP2) HepG2 Assay for M61 Transcription Factor (Internal Marker) (AID 2283835; active means hit-call score of the fitted dose curve at least 0.9, where 1 is the maximum; inactive means score below 0.9;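 further: reporter mRNA of an internal background marker read by RT-PCR and capillary electrophoresis; active means a rise in signal above the DMSO baseline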)
# Procedure, shortened: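 Transient MRTU transfection of human HepG2; 24 h chemical dosing with 3 nM 6-alpha-fluorotestosterone + 1.5 nM norgestrel added for AR stimulation. RNA isolated, RT, PCR, FAM-labelled, HpaI cut, CE read. Positive direction vs DMSO.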
# [4] = target: zebrafish Thyroid Hormone Receptor beta (TRb), thrb (gene 30607) (UniProt Q9PVE4); test: ATG_zfTRb_XSP2: Attagene TRANS-FACTORIAL Multi-Species (XSP1) HepG2 Assay for zebrafish Thyroid Hormone Receptor beta (TRb) (AID 2283836)
# Sequence of zebrafish Thyroid Hormone Receptor beta (TRb), thrb (gene 30607) (Q9PVE4 whole entry, looked up): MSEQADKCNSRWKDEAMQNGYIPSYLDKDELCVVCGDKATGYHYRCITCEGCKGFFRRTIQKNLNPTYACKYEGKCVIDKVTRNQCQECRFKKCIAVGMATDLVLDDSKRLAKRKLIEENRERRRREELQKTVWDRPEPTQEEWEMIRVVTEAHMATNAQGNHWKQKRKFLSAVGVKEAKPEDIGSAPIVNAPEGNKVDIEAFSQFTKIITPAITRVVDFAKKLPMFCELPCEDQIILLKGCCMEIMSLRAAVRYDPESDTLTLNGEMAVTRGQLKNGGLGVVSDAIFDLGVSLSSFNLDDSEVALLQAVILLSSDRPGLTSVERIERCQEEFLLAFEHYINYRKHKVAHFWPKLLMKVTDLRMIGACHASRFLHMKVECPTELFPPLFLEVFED
# Procedure, shortened: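 Transfect HepG2 with multiple reporter transcription units, dose chemical, incubate 24 h. Isolate RNA, reverse-transcribe, amplify and fluorescently label reporter sequences, digest with HpaI, then resolve by capillary electrophoresis. Positive direction fitted against DMSO.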
# [5] = target: human Thyroid hormone Receptor alpha (TRa), THRA (gene 7067) (UniProt P10827); test: ATG_hTRa_XSP2: Attagene TRANS-FACTORIAL Multi-Species (XSP2) HepG2 Assay for human Thyroid hormone Receptor alpha (TRa) (AID 2283838)
# Sequence of human Thyroid hormone Receptor alpha (TRa), THRA (gene 7067) (P10827 whole entry, looked up, the tested form may be a part): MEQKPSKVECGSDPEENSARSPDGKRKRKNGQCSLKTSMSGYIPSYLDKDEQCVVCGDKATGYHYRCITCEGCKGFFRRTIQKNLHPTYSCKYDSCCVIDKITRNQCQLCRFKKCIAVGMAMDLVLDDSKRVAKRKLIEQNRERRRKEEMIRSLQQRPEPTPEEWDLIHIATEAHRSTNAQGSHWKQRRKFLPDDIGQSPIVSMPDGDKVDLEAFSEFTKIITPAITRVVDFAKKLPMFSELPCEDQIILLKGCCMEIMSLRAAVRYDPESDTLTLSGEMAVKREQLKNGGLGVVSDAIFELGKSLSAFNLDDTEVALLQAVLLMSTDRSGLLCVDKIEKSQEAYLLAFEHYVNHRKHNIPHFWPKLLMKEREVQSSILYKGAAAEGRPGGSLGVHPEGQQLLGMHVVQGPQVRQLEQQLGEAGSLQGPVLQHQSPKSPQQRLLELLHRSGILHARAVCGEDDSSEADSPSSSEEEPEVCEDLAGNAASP
# Procedure, shortened: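 Reporter transcripts were read by RT-PCR with fluorescent primer extension, HpaI digestion and capillary electrophoresis. These came from HepG2 cells carrying multiplexed TRa-Gal4 TRANS constructs, harvested 24 hours after dosing. The medium also held 6-alpha-fluorotestosterone (3 nM) and norgestrel (1.5 nM), and increases were fitted against DMSO.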
# [6] = target: mouse Peroxisome Proliferator-activated Receptor gamma (PPARg), Pparg (gene 19016) (UniProt P37238); test: ATG_mPPARg_XSP2: Attagene TRANS-FACTORIAL Multi-Species (XSP2) HepG2 Assay for mouse Peroxisome Proliferator-activated Receptor gamma (PPARg) (AID 2283830);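 further: hits are gains in reporter mRNA above DMSO so AC50 marks activation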
# Sequence of mouse Peroxisome Proliferator-activated Receptor gamma (PPARg), Pparg (gene 19016) (P37238 whole entry, looked up, the tested form may be a part): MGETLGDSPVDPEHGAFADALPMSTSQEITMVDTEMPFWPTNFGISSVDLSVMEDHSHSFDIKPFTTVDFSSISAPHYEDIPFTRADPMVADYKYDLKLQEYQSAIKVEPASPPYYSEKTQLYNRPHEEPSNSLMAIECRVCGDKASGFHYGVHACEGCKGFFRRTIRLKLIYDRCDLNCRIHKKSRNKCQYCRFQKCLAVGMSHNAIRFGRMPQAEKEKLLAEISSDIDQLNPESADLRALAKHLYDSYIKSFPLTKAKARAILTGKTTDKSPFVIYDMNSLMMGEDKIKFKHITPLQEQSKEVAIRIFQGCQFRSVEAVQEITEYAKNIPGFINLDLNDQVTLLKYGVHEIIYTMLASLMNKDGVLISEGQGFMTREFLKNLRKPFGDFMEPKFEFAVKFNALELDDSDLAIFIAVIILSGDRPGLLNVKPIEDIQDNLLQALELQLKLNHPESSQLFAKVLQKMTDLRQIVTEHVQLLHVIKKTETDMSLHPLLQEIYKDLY
# Procedure, shortened: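 Multiplexed TRANS reporter readout: after 24 h chemical exposure of transfected HepG2 cells (with 3 nM 6-alpha-fluorotestosterone, 1.5 nM norgestrel present), RNA reverse-transcribed, amplified, 6-FAM-labelled and resolved by capillary electrophoresis; mouse PPARg-Gal4 induction scored against DMSO.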
# [7] = target: Nuclear receptor subfamily 1 group I member 2 (Mus musculus) (UniProt O54915); test: ATG_mPXR_XSP2: Attagene TRANS-FACTORIAL Multi-Species (XSP1) HepG2 Assay for mouse Pregnane X Receptor (PXR) (AID 2283831)
# Sequence of Nuclear receptor subfamily 1 group I member 2 (Mus musculus) (O54915 whole entry, looked up, the tested form may be a part): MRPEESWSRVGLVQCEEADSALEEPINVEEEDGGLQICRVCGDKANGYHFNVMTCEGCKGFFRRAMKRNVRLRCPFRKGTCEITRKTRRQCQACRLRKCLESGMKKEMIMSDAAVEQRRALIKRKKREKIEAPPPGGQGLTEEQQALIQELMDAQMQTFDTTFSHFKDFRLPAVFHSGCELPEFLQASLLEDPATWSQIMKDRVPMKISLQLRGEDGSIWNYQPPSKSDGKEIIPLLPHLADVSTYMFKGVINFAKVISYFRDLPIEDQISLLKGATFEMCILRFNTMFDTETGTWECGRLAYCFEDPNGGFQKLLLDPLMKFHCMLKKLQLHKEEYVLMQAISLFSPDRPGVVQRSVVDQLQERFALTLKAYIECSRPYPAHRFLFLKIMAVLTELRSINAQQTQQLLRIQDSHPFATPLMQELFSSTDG
# Procedure, shortened: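 Human liver HepG2 cells expressing exogenous receptor-GAL4 chimeras were exposed to test chemicals for 24 h. Induction of reporter mRNA was scored as gain of fluorescence signal over DMSO controls.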
# [8] = target: zebrafish Thyroid Hormone Receptor alpha (TRa), thraa (gene 30670) (UniProt Q98867); test: ATG_zfTRa_XSP2: Attagene TRANS-FACTORIAL Multi-Species (XSP1) HepG2 Assay for zebrafish Thyroid Hormone Receptor alpha (TRa) (AID 2283832);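 further: actives raise zebrafish TRa-Gal4 reporter transcript above DMSO baseline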
# Sequence of zebrafish Thyroid Hormone Receptor alpha (TRa), thraa (gene 30670) (Q98867 whole entry, looked up, the tested form may be a part): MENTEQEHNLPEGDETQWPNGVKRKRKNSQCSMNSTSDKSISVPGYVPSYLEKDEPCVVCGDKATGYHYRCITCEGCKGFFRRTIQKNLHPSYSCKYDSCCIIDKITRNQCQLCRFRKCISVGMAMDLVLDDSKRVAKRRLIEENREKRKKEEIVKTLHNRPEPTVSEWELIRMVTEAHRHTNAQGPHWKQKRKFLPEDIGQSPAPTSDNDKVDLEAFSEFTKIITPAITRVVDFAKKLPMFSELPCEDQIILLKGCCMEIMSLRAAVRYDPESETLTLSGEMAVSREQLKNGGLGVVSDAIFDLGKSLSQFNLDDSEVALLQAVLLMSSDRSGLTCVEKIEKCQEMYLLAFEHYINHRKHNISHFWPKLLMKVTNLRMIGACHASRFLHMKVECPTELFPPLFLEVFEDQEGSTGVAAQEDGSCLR
# Procedure, shortened: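 HepG2, transient MRTU transfection, exogenous NR-Gal4 chimeras; 24 h dosing; mRNA readout via RT-PCR/CE fluorescence; positive direction vs DMSO.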
# [9] = tested on: zebrafish Peroxisome Proliferator-activated Receptor gamma (PPARg), gene 557037; test: ATG_zfPPARg_XSP2: Attagene TRANS-FACTORIAL Multi-Species (XSP2) HepG2 Assay for zebrafish Peroxisome Proliferator-activated Receptor gamma (PPARg) (AID 2283833);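 further: reporter mRNA from a zebrafish PPARg GAL4 chimera measured by RT-PCR and capillary electrophoresis; actives increase reporter signal over DMSO so AC50 reflects activation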
# Procedure, shortened: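 Cell-based transactivation of a chimeric zebrafish PPARg-GAL4 receptor was assessed in transiently transfected HepG2 cells after 24 h of treatment. Reporter mRNA induction, detected fluorescently after RT-PCR, was analysed in the positive direction against DMSO.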
# [10] = ATG_XTT_Cytotoxicity_XSP2: Cytotoxicity Assessment in the Attagene TRANS-FACTORIAL Multi-Species (XSP2) HepG2 Assay (AID 2283837)
# Procedure, shortened: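 XTT-based cell number read-out in human HepG2 liver cells carrying transfected reporter units, measured 24 h after chemical dosing. Activity is signal loss versus DMSO baseline.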
smiles,measurement,setting,value
CCC(=O)O[C@H]1CC[C@H]2[C@@H]3CCC4=CC(=O)CC[C@]4(C)[C@H]3CC[C@]12C,outcome,[1],inactive
same,outcome,[2],inactive
same,outcome,[3],inactive
same,outcome,[4],inactive
same,outcome,[5],inactive
Clc1ccc(C(c2ccccc2Cl)C(Cl)(Cl)Cl)cc1 (stereo not given),outcome,[1],inactive
same,outcome,[6],inactive
same,AC50,[7],5.09 µM (active)
same,outcome,[3],inactive
same,outcome,[5],inactive
C[C@]12CCC(=O)C=C1CC[C@@H]1[C@@H]2CC[C@]2(C)C(=O)CC[C@@H]12,outcome,[1],inactive
same,outcome,[7],inactive
same,outcome,[2],inactive
same,outcome,[3],inactive
same,outcome,[4],inactive
same,outcome,[5],inactive
CC(C)(c1ccccc1)c1ccc(O)cc1,outcome,[1],inactive
same,outcome,[6],inactive
same,outcome,[2],inactive
same,outcome,[3],inactive
same,outcome,[4],inactive
same,outcome,[5],inactive
CC(C)(O)C(=O)Nc1ccc([N+](=O)[O-])c(C(F)(F)F)c1,outcome,[7],inactive
same,outcome,[8],inactive
same,outcome,[2],inactive
same,outcome,[3],inactive
same,outcome,[4],inactive
same,outcome,[5],inactive
c1cc2ccc3cccc4ccc(c1)c2c34,AC50,[1],140 µM (active)
same,outcome,[1],inactive
same,AC50,[6],27.9 µM (active)
same,outcome,[6],inactive
same,AC50,[7],19.6 µM (active) and 15 µM (active)
same,outcome,[8],inactive
same,outcome,[9],inactive
same,outcome,[2],inactive
same,outcome,[4],inactive
same,outcome,[10],inactive
same,outcome,[5],inactive
CCOC(=O)C(O)(c1ccc(Cl)cc1)c1ccc(Cl)cc1,AC50,[1],17.4 µM (active) and 31.3 µM (active)
same,AC50,[6],10.6 µM (active) and 22.3 µM (active)
same,AC50,[7],7.9 µM (active) and 8.04 µM (active)
same,outcome,[8],inactive
same,outcome,[9],inactive
same,outcome,[2],inactive
same,outcome,[3],inactive
same,outcome,[4],inactive
same,AC50,[10],100 µM (active)
same,AC50,[5],55.6 µM (active)
same,outcome,[5],inactive
CC(c1ccc(O)cc1)(c1ccc(O)cc1)c1ccc(O)cc1,outcome,[1],inactive
same,outcome,[6],inactive
same,outcome,[8],inactive
same,outcome,[9],inactive
same,outcome,[2],inactive
same,outcome,[3],inactive
same,outcome,[4],inactive
ClC(Cl)=C(c1ccc(Cl)cc1)c1ccc(Cl)cc1,outcome,[1],inactive
same,outcome,[6],inactive
same,outcome,[7],inactive
same,outcome,[2],inactive
same,outcome,[4],inactive
C[C@]12CCC(=O)C=C1CC[C@@H]1[C@@H]2CC[C@@]2(C)[C@H]1CC[C@]2(C)O,outcome,[1],inactive
same,outcome,[2],inactive
same,outcome,[3],inactive
same,outcome,[5],inactive
Cc1cc(-c2ccc(N)c(C)c2)ccc1N,AC50,[1],16.2 µM (active) and 72.1 µM (active) and 100 µM (active)
same,AC50,[6],27.7 µM (active) and 55.5 µM (active)
same,outcome,[6],inactive
same,AC50,[7],5.2 µM (active)
same,outcome,[7],inactive
same,outcome,[8],inactive
same,AC50,[9],10.8 µM (active)
same,outcome,[9],inactive
same,outcome,[2],inactive
same,outcome,[4],inactive
same,outcome,[10],inactive
same,outcome,[5],inactive
Oc1ccc(C(c2ccc(O)cc2)(C(F)(F)F)C(F)(F)F)cc1,outcome,[1],inactive
same,AC50,[6],33.4 µM (active)
same,outcome,[6],inactive
same,outcome,[7],inactive
same,outcome,[8],inactive
same,outcome,[9],inactive
same,outcome,[2],inactive
